Bioassay records as filed in PubChem.
A selection: hits, their analogues and other compounds. The true share with any hit is near 12%.
PostGolgi yeast: growth inhibition of a yeast mutant, post-Golgi transport screen. 98,000 tested, 0.9% active. inhibition, % at 10 µM. post-Golgi transport phenotypic cell assay;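 further: yeast cells grown in 1536-well plates; yeast grown about 18 h at 30C before absorbance read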
DAT uptake mod: changed human dopamine transporter uptake under cocaine IC80; B-score at 10 µM; LLC-PK1 hDAT cells, [14C]-dopamine uptake with cocaine IC80; actives deviate in either direction; Q01959; AID 449768; 110,000 tested, 1.3% active;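 active means Z score or B-score, a plate-position-corrected score, falls beyond the plate's 99.7% confidence bounds, in either direction; inactive means both scores lie inside the 99.7% bounds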;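 further: scored against the spread of the other compound wells on the same plate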
D1 allo mod: allosterically modulates the human D1 dopamine receptor. P21728. HEK293 D1, CRE-luciferase, dopamine EC30 potentiation; actives deviate in either direction. B-score at 10 µM. 58,000 tested, 5.9% active. AID 641;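 active means luminescence count or its row- and column-corrected plate score outside the 99.7% band of the plate's sample wells, on either side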
PostGolgi ctrl: inhibits growth of the yeast control strain; efflux-deficient yeast background strain, growth absorbance A615, 16 h; inhibition, % at 10 µM; 98,000 tested, 5% active; AID 738
Cav32 inh: blocks human Cav3.2 T-type calcium channel; Cav3.2-expressing cells, Fluo-4 calcium fluorescence FDSS; active compounds read low; 100,000 tested, 4% active; B-score at 10 µM;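 active means single-dose well whose peak fluorescence ratio is a statistical outlier from its plate by either plate-standardised score or position-corrected B-score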
PLAP activator: activates human placental alkaline phosphatase; P05187; purified PLAP enzyme, luminescent substrate read-out; active compounds read high; activation fold at 20 µM; 96,000 tested, 1.2% active; in the data active means activation fold above about 2
Target sequence (P05187 whole entry, looked up): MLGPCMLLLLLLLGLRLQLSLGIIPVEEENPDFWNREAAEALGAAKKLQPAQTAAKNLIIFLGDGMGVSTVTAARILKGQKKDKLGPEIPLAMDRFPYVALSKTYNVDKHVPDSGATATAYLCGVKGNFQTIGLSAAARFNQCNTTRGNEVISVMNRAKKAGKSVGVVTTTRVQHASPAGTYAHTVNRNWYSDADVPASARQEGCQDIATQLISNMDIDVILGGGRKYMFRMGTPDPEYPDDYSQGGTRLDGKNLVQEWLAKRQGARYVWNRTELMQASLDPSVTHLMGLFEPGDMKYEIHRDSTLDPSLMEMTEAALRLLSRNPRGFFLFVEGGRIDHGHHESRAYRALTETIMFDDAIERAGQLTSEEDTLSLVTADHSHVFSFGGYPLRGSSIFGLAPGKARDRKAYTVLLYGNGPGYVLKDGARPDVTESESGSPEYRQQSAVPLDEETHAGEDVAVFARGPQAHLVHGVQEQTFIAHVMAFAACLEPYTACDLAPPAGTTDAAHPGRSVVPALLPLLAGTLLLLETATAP
Active calls of the source: *; / = no result given. Unless noted, no stated cut-off is given here; in the data, active means inhibition above about 30%; inactive means the rest.

SMILES	PostGolgi yeast	DAT uptake mod	D1 allo mod	PostGolgi ctrl	Cav32 inh	PLAP activator
CCCn1c(CNS(=O)(=O)c2ccc(C)cc2)nc2ccccc21	0	-0.08	0.27	13	-0.72	1.4
COc1ccc(OC)c(-c2cc(C(=O)Nc3c(C)nn(Cc4ccc(Cl)cc4)c3C)no2)c1	-9	/	1.5	33*	/	1.3
CCCCc1nc(SCC(=O)Nc2ccc(S(N)(=O)=O)cc2)n[nH]1	-5	-0.083	0.61	14	/	2*
COc1ccc(OC)c(N(CC(=O)Nc2ccc3c(c2)OCCO3)S(C)(=O)=O)c1	5	1.4	0.62	3	-0.25	1.6
CC(C)(C)C1CCc2c(sc(NC(=O)C3CCCO3)c2C(N)=O)C1 (stereo not drawn)	4	2.3	/	60*	0.68	1.4
Cc1nnc(C)n1/N=C/c1cc(Br)cc(Br)c1O	4	1.9	/	11	-9.6*	1
COc1ccc(CN2CCn3ncc(C(=O)Nc4cccc(C)c4)c3C2=O)cc1	-9	-0.18	/	-4	-5.5*	0.9
Cc1[nH]c2ccccc2c1NC(=O)CN1CCN(c2cccc(C(F)(F)F)c2)CC1	5	2.2	-0.29	28	-8.2*	1.7
CCOc1ccc(OCC)c(NC(=O)CSc2nc3c(c(=O)n(C)c(=O)n3C)n2C(C)C)c1	-6	3*	2.2	7	-0.34	1.5
NS(=O)(=O)c1ccc(NC(=O)Cn2ncc3c2-c2ccccc2OC3)cc1	2	-1.3	/	1	0.018	0.8
CCn1c(CSc2nc3ccccc3[nH]2)n[nH]c1=S	2	1.7	/	3	-2.5	2.2*
Cc1nn2c([nH]c(=O)c3ccccc32)c1C=O	-2	-0.15	/	5	0.65	1
Cc1sc2nc(CN(C(=O)c3cccs3)C3CCCC3)[nH]c(=O)c2c1C	0	1	0.095	34*	-4.8*	1.4
O=C(Nc1ccc(F)cc1F)c1cc2n(n1)C(C(F)(F)F)C1CCCCC1N2 (stereo not drawn)	1	0.23	0.09	30*	-0.079	1
N#Cc1nc(COc2ccccc2)oc1NCCN1CCOCC1	1	0.4	-1.1	11	0.042	0.9
CCCCCn1c(=O)[nH]c2cc(C(=O)NCCCN3CCC(C)CC3)ccc2c1=O	-3	-0.13	-2.2	-3	1.5	1.5
CCn1cc2c(c1-c1cccc(C)c1)c(=O)n(C)c(=O)n2C	-4	-0.48	/	19	0.98	1.1
CCOC(=O)/C(C#N)=C(\N)C(C)C(=O)Nc1ccccn1 (stereo not drawn)	-11	-0.39	0.3	-4	/	0.9
CCC(C)OC(=O)C1=C(C)OC23OC(N)=C(C#N)C12C(=O)c1ccccc13 (stereo not drawn)	/	0.02	/	/	-2.7*	/
C/C(CC1CC2=C(CC1(C)C)C(C)(C)CCC2)=N\NC(N)=S (stereo not drawn)	104*	-0.00031	/	80*	-3.1	0.9
COc1ccc(OC)c(S(=O)(=O)N(C)CC(=O)N2CCN(c3cccc(Cl)c3)CC2)c1	-2	0.19	/	19	-6.8*	1.6
CCOC(=O)C1CCN(Cc2ccc(F)cc2)CC1	/	0.26	-0.61	/	0.97	/
O=C(COc1ccc(Cl)cc1)Nc1ccc(N2CCN(C(=O)c3ccco3)CC2)cc1	88*	-0.018	/	13	1.1	0.8
CCOC(=O)CC1C(=O)NCCN1C(=O)c1ccc(F)cc1F (stereo not drawn)	-6	-3.4*	/	-5	-0.093	1.1
Cc1ccc(-c2nc(Nc3ccccc3)n[nH]2)cc1	-5	-3*	-1.4	16	0.13	1
SMILES	PostGolgi yeast	DAT uptake mod	D1 allo mod	PostGolgi ctrl	Cav32 inh	PLAP activator
COc1ccc(-c2cc(C(F)(F)F)n3nc(N)nc3n2)cc1	-3	-0.014	/	2	0.36	0.9
CCOP(=O)(OCC)c1nc(/C=C/c2ccccc2)oc1NCc1ccc(OC)cc1	0	0.7	/	6	-5.6*	1.6
CC(C)Oc1ccccc1C1CC(=O)Nc2cc3c(cc21)OCO3 (stereo not drawn)	2	0.33	-1.4	31*	-0.17	0.8
CC(C)(Oc1ccc(Cl)cc1)C(=O)N1CCN(c2ccccn2)CC1	1	/	-0.88	50*	-4.5*	/
O=C(c1ccco1)N1CCN(Cc2cccc(F)c2)CC1	0	0.013	-0.19	-1	-0.085	1
CCc1c(C)sc2nc(C(C)C)nc(SCC(=O)N3CCc4ccccc4C3)c12	0	-0.99	/	31*	0.27	1.3
COc1ccc(C(=O)CSc2nnc(COc3ccc(C#N)cc3)n2-c2ccccc2)cc1	-17	0.42	-0.36	14	-0.0068	1
CCc1cccc(NC2c3ccccc3C(=O)N2c2cccnc2)c1 (stereo not drawn)	-1	1.3	0.76	-1	-0.3	1.1
CS(=O)(=O)N1CCN(c2ccccc2F)CC1	7	0.0037	0.23	31*	1.3	1
CCCC(=O)Nc1ccc(-c2nc3cc(C)c(C)cc3o2)cc1	-3	-0.29	-2.4*	8	0.012	1
O=S(=O)(/C=C/c1ccccc1)N1CCN(c2cccc(Cl)c2)CC1	-4	0.53	/	8	0.056	0.5
COc1ccc(OCc2nc3ccccc3[nH]2)cc1	-7	0.13	/	8	1.2	1
CCC1CCCCN1c1nc(-c2ccncc2)nc2ccccc12 (stereo not drawn)	9	-0.56	2.5	75*	-2.1	1.4
CN(C)CCCN1C(=O)C(O)=C(C(=O)c2cccs2)C1c1ccccn1 (stereo not drawn)	/	/	0.066	/	/	/
COC(=O)c1ccc2c(=O)n(CCC3=CCCCC3)c(SCC(=O)N3CCCC3)nc2c1	/	/	0.58	/	/	/
COc1ccc(S(=O)(=O)N2CCCCCC2)cc1	7	1.8	/	1	-0.25	0.9
CCn1c(-c2cc(Br)ccc2O)n[nH]c1=S	/	0.56	1.3	/	0.033	/
NC/C(=N\O)c1ccc(Cl)cc1Cl	-5	-0.75	-0.57	1	-0.12	1.6
COc1cc2c(cc1OC)CN(C(=O)CCCOc1ccc(Cl)cc1Cl)CC2	-1	1.4	/	38*	-2.9	1.8
COc1cc2c(cc1NC(=O)CN1C(=O)NC3(CCc4ccccc43)C1=O)oc1ccccc12 (stereo not drawn)	8	0.1	/	38*	0.14	1.5
CC(=O)c1ccccc1OCC(O)CN1CCN(C(c2ccccc2)c2ccccc2)CC1 (stereo not drawn)	13	1.5	/	10	-7.1*	1.9
O=C(Nc1nc2ccccc2s1)C1CC(=O)N(c2ccc(F)cc2)C1 (stereo not drawn)	-7	1.1	/	1	-4.6*	1.1
COC(=O)[C@@]1(Cc2ccc(OC)cc2)[C@H]2c3cc(C(=O)N4CCCC4)n(CCn4cc([N+](=O)[O-])nc4C)c3C[C@H]2CN1C(=O)c1ccccc1	/	0.83	/	/	1.1	/
Cc1ccccc1CSc1n[nH]c(NS(=O)(=O)c2ccccc2)n1	-15	-0.71	/	2	-0.49	1.2
CCOc1ccc(C2=NNC(c3cccs3)=Nc3ccc(OC)cc32)cc1OCC	/	0.17	/	/	-8.1*	/
Cc1cccc(C(=O)NN(C)c2nc(-c3ccccc3)nnc2C(F)(F)F)c1	5	-2.3	/	-2	0.96	0.9
